Laboratory results as given in PubChem BioAssay (NCATS).
Inconclusive results are not listed. Activity calls are given as the source filed them. Calls follow the shape of the dose curve; as a rule, active = well fitted inhibition curve with a large enough effect; inconclusive = small, poorly fitted or top-dose-only effect; inactive = flat fitted curve, though single readings scatter. Where a SMILES comes first, the peptide text is derived from it. Bridges are numbered along the chain shown (N, C = ends). [ ]: non-standard residue; d: D form. hArg = N=C(N)NCCCC[C@H](N)C(=O)O; Mpa = O=C(O)CCS

Key:
Assay in all cases: qHTS profiling for inhibitors of Plasmodium falciparum proliferation (AID 504749); also: nearly all actives have a fitted effect of over 60% in size
Conditions in all cases: P. falciparum in erythrocytes, SYBR Green DNA, 72 h; series mostly up to 28.7 µM
CP335 = tested on: CP335
Procedure, shortened: (§1)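 Quantitative HTS: compounds pinned into medium, infected erythrocytes added (0.3% parasitemia, 2.5% hematocrit), 72 h culture at 37 C under 5% CO2. Saponin/Triton lysis with SYBR Green I, overnight RT, then fluorescence read.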

DFO2036 = tested on: DFO2036
Procedure, shortened: as §1

DIV14 = tested on: DIV14
Procedure, shortened: as §1

DIV17 = tested on: DIV17
Procedure, shortened: as §1

DIV30 = tested on: DIV30
Procedure, shortened: as §1

Dd2 = tested on: Dd2
Procedure, shortened: as §1

ECU = tested on: ECU
Procedure, shortened: as §1

FAB9 = tested on: FAB9
Procedure, shortened: as §1

GB4 = tested on: GB4
Procedure, shortened: as §1

HB3 = tested on: HB3
Procedure, shortened: as §1

ICS = tested on: ICS
Procedure, shortened: as §1

JCK = tested on: JCK
Procedure, shortened: as §1

N140 = tested on: N140
Procedure, shortened: as §1

P93_24 = tested on: P93_24
Procedure, shortened: as §1

P94_40 = tested on: P94_40
Procedure, shortened: as §1

PAD = tested on: PAD
Procedure, shortened: as §1

PC15 = tested on: PC15
Procedure, shortened: as §1

PC26 = tested on: PC26
Procedure, shortened: as §1

PC49 = tested on: PC49
Procedure, shortened: as §1

SC27B = tested on: SC27B
Procedure, shortened: as §1

Measured: Potency

CC(=O)Nc1ccccc1
inactive: all assays above

Nc1ccc(S(=O)(=O)c2ccc(N)cc2)cc1
inactive: all assays above

CCOC(=O)[C@H](CCc1ccccc1)N[C@@H](C)C(=O)N1CCC[C@H]1C(=O)O
inactive: all assays above

CCCCCCCC(=O)OCC(O)CO (stereo not given)
inactive: all assays above

COc1nccnc1NS(=O)(=O)c1ccc(N)cc1
inactive: all assays above

O=C(CCBr)N1CCN(C(=O)CCBr)CC1
inactive: all assays above

CCOC(N)=O
inactive: all assays above

CC(C)C[C@@H](N)C(=O)O
inactive: all assays above

CC(N)CCCC(C)(C)O (stereo not given)
inactive: all assays above

Cc1c(C(=O)NCCO)[n+](=O)c2ccccc2n1[O-]
inactive: all assays above

O=C(Cn1ccnc1[N+](=O)[O-])NCc1ccccc1
inactive: all assays above

O=C(O)c1ccccc1OP(=O)(O)O
inactive: all assays above

Cn1c(=O)c2c(ncn2CCO)n(C)c1=O
inactive: all assays above

NS(=O)(=O)c1cc2c(cc1C(F)(F)F)NCNS2(=O)=O
inactive: all assays above

CCCOC(=O)c1ccc(N)cc1
inactive: all assays above

NS(=O)(=O)c1ccc(C(=O)O)cc1
inactive: all assays above

Cc1c(Cn2ccnc2)c2ccccc2n1CCC(=O)O
inactive: all assays above

CCOc1cc(NC(C)=O)ccc1C(=O)OC
inactive: all assays above

C[C@@H]1O[C@@H](OC[C@H]2O[C@@H](Oc3c(-c4ccc(O)c(O)c4)oc4cc(O)cc(O)c4c3=O)[C@H](O)[C@@H](O)[C@@H]2O)[C@H](O)[C@H](O)[C@H]1O
inactive: all assays above

O=C(O)c1ccccc1C(=O)Nc1ccc(S(=O)(=O)Nc2nccs2)cc1
inactive: all assays above

CN1CCN(C(=O)C2CCCCC2)CC1
inactive: all assays above

NC(=O)[C@@H]1CSSCCC(=O)N[C@@H](CCCCN=C(N)N)C(=O)NCC(=O)N[C@@H](CC(=O)O)C(=O)N[C@@H](Cc2c[nH]c3ccccc23)C(=O)N2CCC[C@H]2C(=O)N1 ([Mpa][hArg]GDWPC-NH2; disulfide 1-7)
inactive: all assays above

CCCCOC(=O)c1ccc(N)cc1
inactive: all assays above

CCN(CC)CCc1nc(-c2ccccc2)no1
inactive: all assays above

O=c1[nH]c2cc(C(F)(F)F)c(N3CCOCC3)cc2n(CP(=O)(O)O)c1=O
inactive: all assays above

O=C(O)CCCc1ccccc1
inactive: all assays above

Cc1c(I)c(=O)n(-c2ccccc2)n1C
inactive: all assays above

O=C(O)c1ccc(OCCCOc2ccc(C(=O)O)cc2)cc1
inactive: all assays above

O[C@@H]1CO[C@H]2[C@@H]1OC[C@@H]2O
inactive: all assays above
